Laboratory results as given in PubChem BioAssay (NCATS).
Records with an inconclusive call do not appear. Active and inactive are the calls of the source. Calls follow the shape of the dose curve; as a rule, active = well fitted inhibition curve with a large enough effect; inconclusive = small, poorly fitted or top-dose-only effect; inactive = flat fitted curve, though single readings scatter.

What was measured:
Experiment in all cases: qHTS profiling for inhibitors of Plasmodium falciparum proliferation (AID 504749); also: nearly all actives have a fitted effect of over 60% in size
Conditions in all cases: P. falciparum in erythrocytes, SYBR Green DNA, 72 h; series mostly up to 28.7 µM
CP191 = tested on: CP191
Summary of the method: (§1)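 Fluorescence of SYBR Green-bound parasite DNA, read at 485/535 nm, served as the growth measure. Infected erythrocytes were cultured with compound 72 h; artemisinin (0.29 uM) and DMSO wells defined the normalization range.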

CP192 = tested on: CP192
Summary of the method: as §1

CP194 = tested on: CP194
Summary of the method: as §1

CP201 = tested on: CP201
Summary of the method: as §1

CP203 = tested on: CP203
Summary of the method: as §1

CP211 = tested on: CP211
Summary of the method: as §1

CP215 = tested on: CP215
Summary of the method: as §1

CP217 = tested on: CP217
Summary of the method: as §1

CP237 = tested on: CP237
Summary of the method: as §1

CP238 = tested on: CP238
Summary of the method: as §1

Measured: Potency
Potency is read from the fitted curve at half-maximal effect.

CCOC(=O)c1ncn2c1CN(C)C(=O)c1cc(F)ccc1-2
inactive: all assays above

Cc1cc(C(C)(C)C)c(O)c(C)c1CC1=NCCN1
inactive: all assays above

NCCS(=O)(=O)O
inactive: all assays above

Cn1c(=O)c2[nH]cnc2n(C)c1=O
inactive: all assays above

O=c1c(-c2ccc(O)cc2)coc2cc(O)cc(O)c12
inactive: all assays above

CC(=O)OCC(CCn1cnc2cnc(N)nc21)COC(C)=O
inactive: all assays above

CS(=O)(=O)CCNCc1ccc(-c2ccc3ncnc(Nc4ccc(OCc5cccc(F)c5)c(Cl)c4)c3c2)o1
inactive: all assays above

NCCCCCC(=O)O
inactive: all assays above

NS(=O)(=O)c1cc2c(cc1Cl)NCNS2(=O)=O
inactive: all assays above

COC(=O)Nc1nc2ccc(C(=O)c3cccs3)cc2[nH]1
inactive: all assays above

CC(C)C(=O)Nc1ccc([N+](=O)[O-])c(C(F)(F)F)c1
inactive: all assays above

COc1ccccc1N1CCN(CC(O)COc2cccc3ccccc23)CC1 (stereo not given)
inactive: all assays above

CC(C)Cc1ccc(C(C)C(=O)O)cc1 (stereo not given)
inactive: all assays above

NC(=O)OCC(COC(N)=O)c1ccccc1
inactive: all assays above

CC(CCc1ccc(O)cc1)NCCc1ccc(O)c(O)c1 (stereo not given)
inactive: all assays above

NCCc1cnc[nH]1
inactive: all assays above

CC[N+](CC)(CC)CCOc1cccc(OCC[N+](CC)(CC)CC)c1OCC[N+](CC)(CC)CC
inactive: all assays above

CC(C)(C)C(=O)Oc1ccc(S(=O)(=O)Nc2ccccc2C(=O)NCC(=O)O)cc1
inactive: all assays above

Cc1ccc(C(=O)Nc2ccc(S(=O)(=O)O)c3cc(S(=O)(=O)O)cc(S(=O)(=O)O)c23)cc1NC(=O)c1cccc(NC(=O)Nc2cccc(C(=O)Nc3cc(C(=O)Nc4ccc(S(=O)(=O)O)c5cc(S(=O)(=O)O)cc(S(=O)(=O)O)c45)ccc3C)c2)c1
inactive: all assays above

CCCNCC(O)COc1ccccc1C(=O)CCc1ccccc1 (stereo not given)
active: CP191 1.26 µM | CP192 2.13 µM | CP194 3.38 µM | CP201 6.75 µM | CP203 1.69 µM | CP211 4.78 µM | CP215 1.51 µM | CP217 0.891 µM | CP237 0.447 µM | CP238 1 µM

Clc1ccccc1C(c1ccccc1)(c1ccccc1)n1ccnc1
active: CP191 0.794 µM | CP192 1.81 µM | CP194 1.44 µM | CP201 4.55 µM | CP203 0.721 µM | CP211 2.28 µM | CP215 1.14 µM | CP217 0.631 µM | CP237 0.398 µM | CP238 0.794 µM

COc1ccccc1OCC(O)CN1CCN(CC(=O)Nc2c(C)cccc2C)CC1 (stereo not given)
inactive: all assays above

CN1CCC(=C2c3ccccc3C=Cc3ccccc32)CC1
inactive: all assays above

Cc1cnc(C(=O)NCCc2ccc(S(=O)(=O)NC(=O)NC3CCCCC3)cc2)cn1
inactive: all assays above

Cc1cn([C@H]2C=C[C@@H](CO)O2)c(=O)[nH]c1=O
inactive: all assays above

CCC1(c2ccccc2)C(=O)NCNC1=O
inactive: all assays above

COc1nc(C)nc(Cl)c1NC1=NCCN1
inactive: all assays above

Nc1nnc(-c2cccc(Cl)c2Cl)c(N)n1
inactive: all assays above

CN1C(C(=O)Nc2ccccn2)=C(O)c2ccccc2S1(=O)=O
inactive: all assays above

Cc1cn([C@H]2C[C@H](N=[N+]=[N-])[C@@H](CO)O2)c(=O)[nH]c1=O
inactive: all assays above

CN1CCN2c3ccccc3Cc3ccccc3C2C1 (stereo not given)
inactive: all assays above
